Experimental data as given in PubChem BioAssay.

assay: viability loss with induced miR-34 in A549 – imaging, A549 dox-inducible miR-34, nuclei and caspase counts, primary screen (AID 1347080); settings: A549 miR-34 inducible, Hoechst nuclei count, 48 h; measured here: total cells with miR-34 induction; stronger effect = lower value; also: test concentration not given here

Point of comparison: `CCCCC/C=C\C/C=C\C/C=C\C/C=C\CCCC(=O)N[C@@H](C)C(=O)O`, cell count 5770. Against it:
- COc1ccc(/C=C/C(=O)CC(=O)/C=C/c2ccc(OC)c(OC)c2)cc1OC — lower, 5430
- CCCCCCC(=O)O[C@H]1CC[C@H]2[C@@H]3CC(=O)C4=CC(=O)CC[C@]4(C)[C@H]3CC[C@]12C — lower, 5250
- CC1OC(=O)C(C(C)C)NC(=O)C(C(C)C)OC(=O)C(C(C)C)NC(=O)C(C)OC(=O)C(C(C)C)NC(=O)C(C(C)C)OC(=O)C(C(C)C)NC(=O)C(C)OC(=O)C(C(C)C)NC(=O)C(C(C)C)OC(=O)C(C(C)C)NC1=O (stereo not drawn) — lower, 1020
- COc1cc(/C=C\c2ccc(OC)c(O)c2)cc(OC)c1 — lower, 1120
- CCCCC/C=C\C/C=C\C/C=C\C/C=C\CCCC(=O)NC(CO)CO — lower, 5640
- CCCCC/C=C\C/C=C\C/C=C\C/C=C\CCCC(=O)NCCF — lower, 5320
- C[C@@H]1CC([C@H](O)CC2CC(=O)NC(=O)C2)C(=O)[C@@H](C)C1 (stereo partly drawn) — lower, 1800
- c1cc(N2CCNCC2)c2cc[nH]c2c1 — lower, 4820
- CC(C)CC(NP(=O)(O)OC1OC(C)C(O)C(O)C1O)C(=O)NC(Cc1c[nH]c2ccccc12)C(=O)O (stereo not drawn) — higher, 9030
- CCCCC/C=C\C/C=C\C/C=C\C/C=C\CCCC(=O)NC[C@@H](C)O — higher, 5790
- CCCCC/C=C\C/C=C\C/C=C\C/C=C\CCCC(=O)NCCOP(=O)(O)O — higher, 5850
- CCCCCCCC/C=C\CCCCCCCC(=O)OC[C@@H](COP(O)(O)=S)OC — higher, 6260
- CCCCC/C=C\C/C=C\C/C=C\C/C=C\CCCC(=O)Nc1ccc2c(C)cc(=O)oc2c1 — lower, 5170
- CN[C@@H]1CC2OC(C)([C@@H]1OC)n1c3ccccc3c3c4c(c5c6ccccc6n2c5c31)C(=O)NC4 (stereo partly drawn) — lower, 692
- CCN1C[C@@]2(COC)C3[C@@H](OC)[C@H]4[C@H]1C3([C@@H]1C[C@@]3(O)[C@H](OC(=O)c5ccccc5)[C@@H]1[C@]4(OC(C)=O)[C@@H](O)[C@@H]3OC)[C@H](OC)C[C@H]2O — lower, 5730
- CCCCC/C=C\C/C=C\C/C=C\C/C=C\CCCC(=O)Nc1ccc(O)cc1C — higher, 6030
- CCCN(CCCN)N(O)N=O — higher, 5850
- CCCCCc1cc(O)c2c(c1)OC(C)(C)[C@@H]1CCC(C(=O)O)=CC21 (stereo partly drawn) — higher, 5920
- c1cc2cc(N3CCNCC3)ccc2cn1 — lower, 5380
- CCCCC/C=C\C/C=C\C/C=C\C/C=C\CCCC(=O)NCC(O)CC(=O)O (stereo not drawn) — lower, 5440
- COc1ccc(S(=O)(=O)N(CCO)c2ccccc2CN(C)C/C=C/c2ccc(Cl)cc2)cc1 — lower, 5240
- CCCCC/C=C\C/C=C\C/C=C\C/C=C\CCCC(=O)Nc1cccc([N+](=O)[O-])c1 — lower, 5310
- CN=C(NS(=O)(=O)c1ccc(Cl)cc1)N1C[C@H](c2ccccc2)C(c2ccc(Cl)cc2)=N1 — lower, 5510
- CCCCC/C=C\C/C=C\C/C=C\C/C=C\CCCC(=O)Nc1cccc(O)c1 — lower, 5390
- COC(=O)[C@@]1(O)CC2OC1(C)n1c3ccccc3c3c4c(c5c6ccccc6n2c5c31)C(=O)NC4 (stereo partly drawn) — lower, 2180
- CCCCCCC(=O)O[C@H]1CC[C@H]2[C@@H]3C[C@@H](O)C4=CC(=O)CC[C@]4(C)[C@H]3CC[C@]12C — lower, 5500
- CC[C@@]1(O)C(=O)OCc2c1cc1n(c2=O)-c2cc3ccccc3nc2C1 — lower, 1320
- C=C1[C@@H](C)[C@H]2[C@H](Cc3ccccc3)NC(=O)C23[C@H](OC(C)=O)/C=C/[C@](C)(O)C(=O)[C@@H](C)C/C=C/[C@H]3[C@@H]1O (stereo partly drawn) — lower, 990
- COc1ccc2cc(C(C#N)OC(=O)OCC3OC3c3ccccc3)ccc2c1 (stereo not drawn) — lower, 5380
- COc1ccc(/C=C\c2cc(OC)cc(OC)c2)cc1 — lower, 1220
- CCCCC/C=C\C/C=C\C/C=C\C/C=C\CCC(C)C(=O)NCCF (stereo not drawn) — lower, 5220
- CCCCC/C=C\C/C=C\C/C=C\C/C=C\CCCC(=O)NC — higher, 5880
- CCCC[C@@H](C)C(OC(=O)C[C@@H](CC(=O)O)C(=O)O)C(C[C@@H](C)C[C@H](O)CCCC[C@@H](O)C[C@H](O)[C@H](C)N)OC(=O)C[C@@H](CC(=O)O)C(=O)O (stereo partly drawn) — lower, 5390
- O=NN(O)N1CCC[C@H]1C(=O)O — lower, 5740
- CCCCCCC(=O)O[C@H]1CC[C@H]2[C@@H]3C=CC4=CC(=O)CC[C@]4(C)[C@H]3CC[C@]12C — lower, 5660
- C=C(C)[C@@H]1CCC(C)=C[C@H]1c1c(O)cc(O)cc1CCCCC — lower, 5030
- CCCCC/C=C\C/C=C\C/C=C\C/C=C\CCCC(=O)NOCCO — lower, 5500
- CCCCC/C=C\C/C=C\C/C=C\C/C=C\CCCCOC(CO)CO — lower, 5720

same assay, conditions: A549 miR-34 inducible, Hoechst nuclei count, 48 h; measured here: total cells without miR-34 induction

Point of comparison: `CCCCC/C=C\C/C=C\C/C=C\C/C=C\CCCC(=O)NC[C@@H](C)O`, cell count 6030. Against it:
- COc1ccc(/C=C/C(=O)CC(=O)/C=C/c2ccc(OC)c(OC)c2)cc1OC — higher, 6280
- CCCCCCC(=O)O[C@H]1CC[C@H]2[C@@H]3CC(=O)C4=CC(=O)CC[C@]4(C)[C@H]3CC[C@]12C — lower, 5830
- CC1OC(=O)C(C(C)C)NC(=O)C(C(C)C)OC(=O)C(C(C)C)NC(=O)C(C)OC(=O)C(C(C)C)NC(=O)C(C(C)C)OC(=O)C(C(C)C)NC(=O)C(C)OC(=O)C(C(C)C)NC(=O)C(C(C)C)OC(=O)C(C(C)C)NC1=O (stereo not drawn) — lower, 1300
- COc1cc(/C=C\c2ccc(OC)c(O)c2)cc(OC)c1 — lower, 1220
- CCCCC/C=C\C/C=C\C/C=C\C/C=C\CCCC(=O)NC(CO)CO — lower, 5870
- CCCCC/C=C\C/C=C\C/C=C\C/C=C\CCCC(=O)NCCF — lower, 5320
- C[C@@H]1CC([C@H](O)CC2CC(=O)NC(=O)C2)C(=O)[C@@H](C)C1 (stereo partly drawn) — lower, 1780
- c1cc(N2CCNCC2)c2cc[nH]c2c1 — lower, 5570
- CC(C)CC(NP(=O)(O)OC1OC(C)C(O)C(O)C1O)C(=O)NC(Cc1c[nH]c2ccccc12)C(=O)O (stereo not drawn) — higher, 9510
- CCCCC/C=C\C/C=C\C/C=C\C/C=C\CCCC(=O)NCCOP(=O)(O)O — lower, 5880
- CCCCCCCC/C=C\CCCCCCCC(=O)OC[C@@H](COP(O)(O)=S)OC — lower, 5460
- CCCCC/C=C\C/C=C\C/C=C\C/C=C\CCCC(=O)Nc1ccc2c(C)cc(=O)oc2c1 — lower, 5510
- CN[C@@H]1CC2OC(C)([C@@H]1OC)n1c3ccccc3c3c4c(c5c6ccccc6n2c5c31)C(=O)NC4 (stereo partly drawn) — lower, 832
- CCN1C[C@@]2(COC)C3[C@@H](OC)[C@H]4[C@H]1C3([C@@H]1C[C@@]3(O)[C@H](OC(=O)c5ccccc5)[C@@H]1[C@]4(OC(C)=O)[C@@H](O)[C@@H]3OC)[C@H](OC)C[C@H]2O — lower, 5800
- CCCCC/C=C\C/C=C\C/C=C\C/C=C\CCCC(=O)Nc1ccc(O)cc1C — lower, 5870
- CCCN(CCCN)N(O)N=O — lower, 5540
- CCCCCc1cc(O)c2c(c1)OC(C)(C)[C@@H]1CCC(C(=O)O)=CC21 (stereo partly drawn) — higher, 6210
- c1cc2cc(N3CCNCC3)ccc2cn1 — lower, 5630
- CCCCC/C=C\C/C=C\C/C=C\C/C=C\CCCC(=O)NCC(O)CC(=O)O (stereo not drawn) — lower, 5070
- COc1ccc(S(=O)(=O)N(CCO)c2ccccc2CN(C)C/C=C/c2ccc(Cl)cc2)cc1 — lower, 5100
- CCCCC/C=C\C/C=C\C/C=C\C/C=C\CCCC(=O)Nc1cccc([N+](=O)[O-])c1 — lower, 5590
- CN=C(NS(=O)(=O)c1ccc(Cl)cc1)N1C[C@H](c2ccccc2)C(c2ccc(Cl)cc2)=N1 — lower, 5610
- CCCCC/C=C\C/C=C\C/C=C\C/C=C\CCCC(=O)Nc1cccc(O)c1 — lower, 5720
- CCCCC/C=C\C/C=C\C/C=C\C/C=C\CCCC(=O)N[C@@H](C)C(=O)O — higher, 6140
- COC(=O)[C@@]1(O)CC2OC1(C)n1c3ccccc3c3c4c(c5c6ccccc6n2c5c31)C(=O)NC4 (stereo partly drawn) — lower, 2410
- CCCCCCC(=O)O[C@H]1CC[C@H]2[C@@H]3C[C@@H](O)C4=CC(=O)CC[C@]4(C)[C@H]3CC[C@]12C — lower, 5700
- CC[C@@]1(O)C(=O)OCc2c1cc1n(c2=O)-c2cc3ccccc3nc2C1 — lower, 1300
- C=C1[C@@H](C)[C@H]2[C@H](Cc3ccccc3)NC(=O)C23[C@H](OC(C)=O)/C=C/[C@](C)(O)C(=O)[C@@H](C)C/C=C/[C@H]3[C@@H]1O (stereo partly drawn) — lower, 762
- COc1ccc2cc(C(C#N)OC(=O)OCC3OC3c3ccccc3)ccc2c1 (stereo not drawn) — lower, 5890
- COc1ccc(/C=C\c2cc(OC)cc(OC)c2)cc1 — lower, 1130
- CCCCC/C=C\C/C=C\C/C=C\C/C=C\CCC(C)C(=O)NCCF (stereo not drawn) — lower, 4990
- CCCCC/C=C\C/C=C\C/C=C\C/C=C\CCCC(=O)NC — higher, 6170
- CCCC[C@@H](C)C(OC(=O)C[C@@H](CC(=O)O)C(=O)O)C(C[C@@H](C)C[C@H](O)CCCC[C@@H](O)C[C@H](O)[C@H](C)N)OC(=O)C[C@@H](CC(=O)O)C(=O)O (stereo partly drawn) — lower, 5780
- O=NN(O)N1CCC[C@H]1C(=O)O — higher, 6080
- CCCCCCC(=O)O[C@H]1CC[C@H]2[C@@H]3C=CC4=CC(=O)CC[C@]4(C)[C@H]3CC[C@]12C — lower, 5970
- C=C(C)[C@@H]1CCC(C)=C[C@H]1c1c(O)cc(O)cc1CCCCC — lower, 5500
- CCCCC/C=C\C/C=C\C/C=C\C/C=C\CCCC(=O)NOCCO — lower, 5910
- CCCCC/C=C\C/C=C\C/C=C\C/C=C\CCCCOC(CO)CO — lower, 5810
